# MBD2 DNA inh – inhibitors of MBD2 binding to methylated DNA, primary screen, biochemical, TR-FRET, DNA-binding domain, human; MBD2 binding to methylated oligonucleotide; inhibition, % at 4.4 µM; hit rate 0.31% among 370,000; AID 686964, 2013; in the data active means inhibition above about 13%
# LEDGF integ inh – blockers of LEDGF/p75-dependent integrase strand transfer – biochemical, TR-FRET, high throughput, primary screen. TR-FRET IN-LEDGF/p75 DNA integration, Eu/Cy5. inhibition, % at 3.7 µM. hit rate 0.64% among 370,000;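 active means inhibition above the screen-wide mean plus 3 SD, cut at about 13% in these data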;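 further: signal is the Cy5 over europium emission ratio at 671 and 618 nm; 0% = plate median of compound wells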
# rCAG RNA binder – binders of r(CAG) RNA repeats, primary screen, biochemical, fluorescence. r(CAG) RNA repeat, TO-PRO-1 dye displacement fluorescence. inhibition, % at 3 µM. hit rate 1.3% among 370,000. AID 651821, 2012;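 active means inhibition above the plate cutoff, the mean of all test compounds on that plate plus 3 SD, cut at about 35% in these data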;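 further: 0% = DMSO alone and 100% = 100 µM mitoxantrone as full dye displacement; higher means more dye released from RNA so lower well fluorescence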
# PRMT1 inh – PRMT1 methyltransferase inhibitors, primary screen, biochemical, fluorescence polarization; Protein arginine N-methyltransferase 1 (Homo sapiens), Q99873; recombinant PRMT1, activity-based probe fluorescence polarization; inhibition, % at 2.79 µM; hit rate 1.3% among 370,000; AID 652257, 2013;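 active means inhibition above about 21% made by adding two undisclosed values, limit read from the data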
# ABHD5 PLIN5 PPI – ABHD5-PLIN5 interaction inhibitors, primary screen, cell lysate, split luciferase complementation, luminescence; Perilipin-5 (Homo sapiens) + 1-acylglycerol-3-phosphate O-acyltransferase ABHD5 (Homo …; Split G. princeps luciferase complementation, 4 h; inhibition, % at 4 µM; hit rate 0.78% among 360,000;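 active means inhibition above the mean inhibition across every tested compound plus 3 SD, cut at about 22% in these data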;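 further: 0% = DMSO only wells and the 100% control is not disclosed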
# UHRF1 MBD2 ctr – UHRF1 methylated DNA binding inhibitors, primary screen, counter-screen for MBD2 inhibitor project, biochemical, TR-FRET, human UHRF1, single concentration; UHRF1 binding to methylated oligo; E3 ubiquitin-protein ligase UHRF1 (Homo sapiens), Q96T88; hit rate 0.75% among 370,000; inhibition, % at 4.4 µM; in the data active means inhibition above about 21%;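 further: UHRF1 SRA domain binding a hemimethylated CpG hairpin DNA probe; 0% = median of test compound wells and 100% = reference inhibitor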
# PRMT1 confirm – PRMT1 methyltransferase inhibitors, confirmation, biochemical, fluorescence polarization, triplicate | shares compounds with PRMT1 inh | recombinant His-PRMT1, activity-based probe fluorescence polarization | inhibition, % at 2.79 µM | hit rate 42% among 3,300 | AID 687036, 2013;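 active means mean inhibition across replicates above the hit cutoff derived for the earlier primary screen, cut at about 22% in these data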
# Numbers without * were called inactive; . = not tested or not shown. Only some compounds are listed: those with a hit (about 4.1% of all), similar ones and a draw of the others.
SMILES,MBD2 DNA inh,LEDGF integ inh,rCAG RNA binder,PRMT1 inh,ABHD5 PLIN5 PPI,UHRF1 MBD2 ctr,PRMT1 confirm
Cc1cccc(NC(=S)NCC23C=CC(O2)C2C(=O)N(c4ccc(Cl)cc4)C(=O)C23)c1 (centres undefined),0.8,4.0,8.2,77.8*,17.2,3.9,31.0*
CC1(C(=O)NS(=O)(=O)c2ccccc2Cl)CCN1C(=O)c1cccc2ccccc12 (centres undefined),-0.5,4.6,22.0,-0.7,-1.3,1.9,.
CCOc1ccc(N2C(=O)CC(N3CCC(NC(=O)Nc4ccccc4)CC3)C2=O)cc1 (centres undefined),7.2,-0.2,-4.3,64.3*,0.6,-2.8,5.9
Oc1ccc2c(c1)OCC1(O)Cc3cc(O)c(O)cc3C21 (centres undefined),0.9,8.7,-231.4,125.2*,8.9,3.0,119.4*
CC(=O)c1c(N2CCN(C)CC2)nc(=S)n(Cc2ccccc2)c1C,-5.8,-0.3,-2.5,38.5*,-4.8,-2.4,-4.6
CCC1(c2ccccc2)NC(=O)N(CC(=O)Nc2ccc(OC)nc2)C1=O (centres undefined),-5.3,2.2,-117.4,57.7*,-3.4,-2.2,55.0*
Cc1c(-c2n[nH]c(=S)n2-c2ccc(C(F)(F)F)cc2)nnn1-c1ccccc1,1.4,1.8,14.6,30.0*,-5.3,3.8,6.4
S=c1[nH]c(-c2ccc(Cl)cc2)cs1,1.1,-3.4,5.9,30.6*,-12.7,-1.4,54.3*
S=c1nccc(-c2ccc(Cl)cc2)[nH]1,-7.8,5.1,1.0,26.3*,-4.9,-0.9,26.8*
CC(=O)Nc1ccc(S[C@@H](CCN2CC[C@H](C(C)(C)C)CCC2=O)c2ccccc2)cc1,3.6,1.1,1.4,44.9*,-8.8,1.6,60.6*
CCCC(=O)Nc1nc(C)c(-c2csc(Nc3cc(OC)ccc3OC)n2)s1,-0.3,1.9,21.9,2.1,-18.6,-3.3,.
CCC[C@H]1[C@@H](OC(=O)NCc2cccc(Cl)c2)CC[C@@]23CCCN2C(=O)CCC[C@@H]13,-0.6,3.7,.,-3.2,.,-3.5,.
Cc1nnc(SCC2=C(C(=O)O)N3C(=O)C(NC(=O)C(C)n4nc(C(F)(F)F)cc4C)C3SC2)s1 (centres undefined),1.4,8.5,17.5,28.5*,16.1,0.8,10.2
O=C(Nc1c[nH]c(=O)[nH]c1=O)c1ccc2c(c1)C(=O)N(c1cccc([N+](=O)[O-])c1)C2=O,-6.7,-2.2,-1.5,0.5,1.4,-3.8,.
COc1ccccc1NS(=O)(=O)c1ccc(C)c(C(N)=O)c1,-0.4,-2.3,1.3,3.1,-2.6,-1.4,.
O=C(/C=C/c1cccc(O)c1)c1ccc(N2CCOCC2)cc1,-2.4,2.5,3.7,-0.3,18.2,-3.0,.
CCOC(=O)c1c(NC(=S)Nc2ccccc2)sc2c1CCN(CC)C2,5.2,1.7,-45.7,27.5*,-3.3,-15.0,11.4
CCC12OC(=N)C(C#N)(C1C)C(C#N)(C#N)C(c1ccccc1)O2 (centres undefined),0.7,0.6,-16.7,28.4*,-0.6,-4.0,30.2*
Cc1ccc(NS(=O)(=O)c2ccc(NC(=O)c3ccccc3C(=O)O)cc2)c(C)c1,0.4,3.6,1.4,-2.9,4.4,-0.4,.
O=C1CCCN1CCC1CCN(C2CC(=O)N(Cc3ccc(N4CCCC4=O)cc3)C2=O)CC1 (centres undefined),8.7,2.6,-1.6,92.6*,16.7,4.7,7.2
CCC[C@H]1[C@@H](N(C)CC2CCCCC2)CC[C@@]23CCCN2C(=O)CCC[C@@H]13,-4.9,2.3,.,-1.4,.,2.3,.
